Test results taken from the supplement of paper PMC12067093, “Discovery and optimisation of a covalent ligand for TRIM25 and its application to targeted protein ubiquitination” (Chemical Science, 2025).
Targets with the largest changes are over-represented here; the source holds about 21,000 in all.

Compound: CC1Cc2ccccc2N1C(=O)C1CCCN(C1)C(=O)CCl (mixture of isomers) [TRIM25 ligand 11 (diastereomer mixture)]
Assay: probe-labelled cysteine peptide fold change vs DMSO (competition) (log2 fold change); higher = less target engagement (more negative = stronger competition)
Settings: THP-1, incubation time: 4 h
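Also: competitive chemoproteomic profiling in live THP-1 cells with an iodoacetamide desthiobiotin (IA-DTB) probe, comparing probe-labelled peptide intensities in compound-treated cells against DMSO-treated controls.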

UniProt Q9UBG0, sequence (Q9UBG0 whole entry, looked up): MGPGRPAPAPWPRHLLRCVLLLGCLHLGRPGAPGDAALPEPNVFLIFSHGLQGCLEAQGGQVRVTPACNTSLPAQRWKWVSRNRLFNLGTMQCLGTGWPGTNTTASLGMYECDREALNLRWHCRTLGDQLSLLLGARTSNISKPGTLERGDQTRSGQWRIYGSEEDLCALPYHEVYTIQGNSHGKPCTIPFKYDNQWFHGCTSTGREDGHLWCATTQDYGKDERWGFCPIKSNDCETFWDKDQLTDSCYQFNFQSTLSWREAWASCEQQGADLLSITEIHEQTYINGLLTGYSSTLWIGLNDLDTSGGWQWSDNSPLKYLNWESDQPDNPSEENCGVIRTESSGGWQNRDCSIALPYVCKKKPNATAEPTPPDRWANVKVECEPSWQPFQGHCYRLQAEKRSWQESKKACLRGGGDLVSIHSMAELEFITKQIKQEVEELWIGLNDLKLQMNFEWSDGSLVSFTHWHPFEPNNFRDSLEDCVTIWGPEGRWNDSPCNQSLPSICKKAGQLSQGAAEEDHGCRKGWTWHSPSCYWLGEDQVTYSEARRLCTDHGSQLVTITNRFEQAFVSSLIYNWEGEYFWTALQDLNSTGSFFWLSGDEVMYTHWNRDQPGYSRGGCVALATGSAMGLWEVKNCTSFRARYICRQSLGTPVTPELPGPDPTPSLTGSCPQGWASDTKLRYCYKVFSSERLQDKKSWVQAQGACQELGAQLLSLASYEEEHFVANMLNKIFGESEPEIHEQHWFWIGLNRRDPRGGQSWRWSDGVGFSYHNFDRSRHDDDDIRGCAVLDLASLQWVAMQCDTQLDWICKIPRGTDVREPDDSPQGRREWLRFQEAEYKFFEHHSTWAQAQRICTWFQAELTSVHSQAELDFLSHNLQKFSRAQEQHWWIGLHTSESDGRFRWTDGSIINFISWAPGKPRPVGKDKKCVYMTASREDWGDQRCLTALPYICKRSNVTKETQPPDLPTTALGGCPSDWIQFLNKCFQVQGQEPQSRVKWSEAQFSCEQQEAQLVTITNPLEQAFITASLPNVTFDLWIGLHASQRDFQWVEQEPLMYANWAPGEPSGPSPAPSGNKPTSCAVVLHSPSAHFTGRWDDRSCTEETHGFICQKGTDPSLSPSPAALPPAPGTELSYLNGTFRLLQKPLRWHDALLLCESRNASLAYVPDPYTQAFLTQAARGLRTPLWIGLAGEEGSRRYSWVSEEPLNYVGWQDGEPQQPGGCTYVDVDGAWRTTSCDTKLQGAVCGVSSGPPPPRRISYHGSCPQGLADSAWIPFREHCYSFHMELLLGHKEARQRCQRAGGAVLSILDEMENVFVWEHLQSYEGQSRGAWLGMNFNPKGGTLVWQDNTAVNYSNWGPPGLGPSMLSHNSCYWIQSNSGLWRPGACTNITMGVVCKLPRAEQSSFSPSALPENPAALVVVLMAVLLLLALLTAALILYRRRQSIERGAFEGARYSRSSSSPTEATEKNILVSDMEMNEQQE
UniProt Q13615, sequence (Q13615 whole entry, looked up): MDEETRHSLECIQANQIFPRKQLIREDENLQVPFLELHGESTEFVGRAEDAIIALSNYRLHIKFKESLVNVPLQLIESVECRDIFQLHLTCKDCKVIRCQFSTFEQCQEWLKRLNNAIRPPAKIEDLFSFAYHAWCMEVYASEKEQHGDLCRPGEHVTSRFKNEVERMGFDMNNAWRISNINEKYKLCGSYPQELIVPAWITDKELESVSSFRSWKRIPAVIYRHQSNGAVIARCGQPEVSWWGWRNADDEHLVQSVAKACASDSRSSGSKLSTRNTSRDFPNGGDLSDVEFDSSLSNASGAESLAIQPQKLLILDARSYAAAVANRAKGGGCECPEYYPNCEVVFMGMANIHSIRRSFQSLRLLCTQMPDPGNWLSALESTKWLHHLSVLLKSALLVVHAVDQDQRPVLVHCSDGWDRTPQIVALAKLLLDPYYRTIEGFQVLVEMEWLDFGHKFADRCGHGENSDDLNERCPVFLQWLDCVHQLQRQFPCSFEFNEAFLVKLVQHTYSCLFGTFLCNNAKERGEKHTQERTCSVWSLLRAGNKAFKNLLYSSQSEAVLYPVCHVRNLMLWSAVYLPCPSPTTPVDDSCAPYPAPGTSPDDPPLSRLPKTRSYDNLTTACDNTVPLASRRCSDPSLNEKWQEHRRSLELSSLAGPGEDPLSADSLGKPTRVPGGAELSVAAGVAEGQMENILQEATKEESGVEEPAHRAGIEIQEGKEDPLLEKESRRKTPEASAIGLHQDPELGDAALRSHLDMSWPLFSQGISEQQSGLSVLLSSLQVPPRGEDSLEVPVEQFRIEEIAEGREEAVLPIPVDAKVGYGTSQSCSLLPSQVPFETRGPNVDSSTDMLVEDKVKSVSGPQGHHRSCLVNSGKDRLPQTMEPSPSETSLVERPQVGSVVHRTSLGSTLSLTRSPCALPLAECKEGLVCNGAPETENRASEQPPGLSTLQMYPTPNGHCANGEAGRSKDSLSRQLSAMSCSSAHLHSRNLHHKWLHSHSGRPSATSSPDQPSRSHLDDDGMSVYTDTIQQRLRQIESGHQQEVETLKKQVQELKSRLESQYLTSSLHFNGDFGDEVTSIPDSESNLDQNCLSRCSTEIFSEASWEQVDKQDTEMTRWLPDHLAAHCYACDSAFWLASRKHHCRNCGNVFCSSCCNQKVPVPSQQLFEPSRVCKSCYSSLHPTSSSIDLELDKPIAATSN
UniProt P42695, sequence (P42695 whole entry, looked up): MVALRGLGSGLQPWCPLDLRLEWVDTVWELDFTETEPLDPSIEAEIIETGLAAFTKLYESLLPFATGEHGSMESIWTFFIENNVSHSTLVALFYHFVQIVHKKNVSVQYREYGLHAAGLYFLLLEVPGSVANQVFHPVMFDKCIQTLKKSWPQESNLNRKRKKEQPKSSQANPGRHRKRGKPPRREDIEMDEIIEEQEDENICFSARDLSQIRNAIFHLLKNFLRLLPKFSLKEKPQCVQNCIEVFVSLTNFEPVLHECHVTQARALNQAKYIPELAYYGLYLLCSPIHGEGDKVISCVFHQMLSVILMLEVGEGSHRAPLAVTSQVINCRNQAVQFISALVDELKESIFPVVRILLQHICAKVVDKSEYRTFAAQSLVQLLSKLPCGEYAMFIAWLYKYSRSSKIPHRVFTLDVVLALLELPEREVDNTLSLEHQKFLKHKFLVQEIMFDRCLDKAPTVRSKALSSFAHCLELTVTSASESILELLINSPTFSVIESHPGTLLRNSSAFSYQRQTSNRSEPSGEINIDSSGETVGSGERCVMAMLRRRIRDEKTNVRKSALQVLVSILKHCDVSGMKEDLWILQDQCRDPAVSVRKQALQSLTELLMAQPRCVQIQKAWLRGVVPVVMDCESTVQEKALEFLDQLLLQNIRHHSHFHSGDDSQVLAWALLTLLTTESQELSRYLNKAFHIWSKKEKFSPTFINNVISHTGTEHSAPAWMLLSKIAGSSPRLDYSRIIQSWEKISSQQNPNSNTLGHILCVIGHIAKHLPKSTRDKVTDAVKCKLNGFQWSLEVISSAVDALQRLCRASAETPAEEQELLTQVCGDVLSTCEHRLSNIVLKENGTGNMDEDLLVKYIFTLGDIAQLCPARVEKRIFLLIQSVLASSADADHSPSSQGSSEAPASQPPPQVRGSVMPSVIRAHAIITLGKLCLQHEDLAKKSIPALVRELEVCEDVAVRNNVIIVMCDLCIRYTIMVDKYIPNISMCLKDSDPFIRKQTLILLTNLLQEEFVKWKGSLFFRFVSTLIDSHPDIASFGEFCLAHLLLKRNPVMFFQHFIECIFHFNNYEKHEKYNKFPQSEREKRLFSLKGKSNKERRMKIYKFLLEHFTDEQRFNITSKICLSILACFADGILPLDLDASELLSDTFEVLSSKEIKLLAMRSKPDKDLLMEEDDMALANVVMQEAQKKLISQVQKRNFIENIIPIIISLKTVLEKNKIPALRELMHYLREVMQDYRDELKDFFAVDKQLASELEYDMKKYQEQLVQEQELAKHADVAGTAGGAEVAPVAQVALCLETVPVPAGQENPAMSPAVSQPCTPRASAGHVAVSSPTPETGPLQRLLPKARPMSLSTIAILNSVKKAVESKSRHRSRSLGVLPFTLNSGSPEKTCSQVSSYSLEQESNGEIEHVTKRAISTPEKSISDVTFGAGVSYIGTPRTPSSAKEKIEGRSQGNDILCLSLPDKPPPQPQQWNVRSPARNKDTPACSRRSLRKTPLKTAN
UniProt Q8NE86, sequence (Q8NE86 whole entry, looked up): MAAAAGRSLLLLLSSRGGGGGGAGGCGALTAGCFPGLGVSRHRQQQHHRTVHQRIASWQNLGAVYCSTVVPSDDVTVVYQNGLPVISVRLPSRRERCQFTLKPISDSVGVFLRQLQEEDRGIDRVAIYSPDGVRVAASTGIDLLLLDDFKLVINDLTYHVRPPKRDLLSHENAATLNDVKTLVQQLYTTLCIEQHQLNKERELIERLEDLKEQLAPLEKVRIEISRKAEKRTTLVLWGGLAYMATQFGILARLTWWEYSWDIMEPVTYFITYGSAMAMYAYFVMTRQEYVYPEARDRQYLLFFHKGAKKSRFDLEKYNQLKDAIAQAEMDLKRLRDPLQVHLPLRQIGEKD
UniProt Q9NX58, sequence (Q9NX58 whole entry, looked up): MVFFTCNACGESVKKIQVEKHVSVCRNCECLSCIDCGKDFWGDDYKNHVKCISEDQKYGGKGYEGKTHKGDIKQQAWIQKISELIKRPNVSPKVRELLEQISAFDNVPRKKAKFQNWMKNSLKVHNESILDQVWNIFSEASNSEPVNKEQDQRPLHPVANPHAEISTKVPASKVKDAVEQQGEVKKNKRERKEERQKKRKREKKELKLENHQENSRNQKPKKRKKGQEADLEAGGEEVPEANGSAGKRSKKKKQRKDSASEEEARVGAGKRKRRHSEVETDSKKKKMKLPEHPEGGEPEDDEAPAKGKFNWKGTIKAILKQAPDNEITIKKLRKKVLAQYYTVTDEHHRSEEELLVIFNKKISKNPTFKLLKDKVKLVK

Target	probe-labelled cysteine peptide fold change (10 µM)	probe-labelled cysteine peptide fold change (50 µM)
MTMR3_Q13615_188_LCGSYPQELIVPAWITDK (UniProt Q13615)	0.105	0.265
MINK1_Q8N4C8_129_EDCIAYICR (UniProt Q8N4C8)	0.00524	
MDN1_Q9NU22_882_LFACMNPATDVGKR (UniProt Q9NU22)	-0.0968	-0.078
MPG_P29372_56_AGQPHSSSDAAQAPAEQPHSSSDAAQAPCPR (UniProt P29372)	0.193	-0.822
MIS18A_Q9NYP9_85_AQLEEEAAAAEERPLVFLCSGCR (UniProt Q9NYP9)	-0.0813	
MAP1S_Q66K74_841_HDPLPDPLKVPPPLPDPSSICMVDPEMLPPK (UniProt Q66K74)	-0.202	
METTL18_O95568_48_CSAEQFDLPQDHLWEHK (UniProt O95568)	-0.285	
MTMR1_Q13613_438_TSVVVHCSDGWDR (UniProt Q13613)	0.559	-0.0364
MOV10_Q9HCE1_650_LVSAQFPIDHFTHIFIDEAGHCMEPESLVAIAGLMEVK (UniProt Q9HCE1)	0.00257	
MBTPS2_O43462_386_SSSSSFCIIPSLETHTR (UniProt O43462)	-0.0619	
MOCS3_O95396_193_YLVNDACVLAGRPLVSASALR (UniProt O95396)	-0.0913	-0.0185
MIF4GD_A9UHW6_150_EEEVDCLVLQLHR (UniProt A9UHW6)	0.222	
MED14_O60244_1433_QGECTIFAAVR (UniProt O60244)	0.177	0.249
MFN1_Q8IWA4_513_LCSDFQEDIVFR (UniProt Q8IWA4)	0.257	0.355
MYADM_Q96S97_279_SRDVSCSR (UniProt Q96S97)	1.04	1.29
MYH3_P11055_1412_CASLEK<|>MYH1_P12882_1415_CASLEK<|>MYH8_P13535_1414_CASLEK<|>MYH2_Q9UKX2_1417_CASLEK<|>MYH13_Q9UKX3_1415_CASLEK<|>MYH4_Q9Y623_1415_CASLEK (UniProt Q9Y623+Q9UKX3+Q9UKX2+P13535+P12882+P11055)	0.356	0.307
NCAPD3_P42695_143_CIQTLK (UniProt P42695)	0.0922	0.12
METTL5_Q9NRN9_107+110_NAEEFELTNIDMVQCDVCLLSNR (UniProt Q9NRN9)	-0.067	-0.00432

Target	probe-labelled cysteine peptide fold change (10 µM)	probe-labelled cysteine peptide fold change (50 µM)
MRC2_Q9UBG0_213_EDGHLWCATTQDYGKDER (UniProt Q9UBG0)	-0.0873	-0.0151
MDN1_Q9NU22_1400_TTICQVFAALANQK (UniProt Q9NU22)	0.156	0.0599
MTREX_P42285_983_LEIDEETYLSSFKPHLMDVVYTWATGATFAHICK (UniProt P42285)	0.115	-0.0469
MOV10_Q9HCE1_172_NGGTQSVTLTHLFPLCR (UniProt Q9HCE1)	0.234	0.148
MTA2_O94776_106_CSVTLLNETDILSQYLEK (UniProt O94776)	0.0256	0.178
MDN1_Q9NU22_4604_HLFFSQSCSLLVR (UniProt Q9NU22)	0.142	0.423
MAPRE2_Q15555_279_EIELLCQEHGQENDDLVQR (UniProt Q15555)	-0.0442	-0.23
MKNK2_Q9HBH9_136_EVEMLYQCQGHR (UniProt Q9HBH9)	0.495	0.556
NBEAL2_Q6ZNJ1_2335_ALEGIISNFGQTPCQLLK (UniProt Q6ZNJ1)	0.0509	-0.034
MORC3_Q14149_717_QCHMFTDQIK (UniProt Q14149)	-0.0943	0.000884
MED14_O60244_635_AGEMCAFNK (UniProt O60244)	-0.0268	-0.0566
MICAL2_O94851_1059_PHFIHCK (UniProt O94851)	0.00568	0.0284
MCM2_P49736_624_CTVIAAANPIGGR (UniProt P49736)	0.0682	0.0292
LYAR_Q9NX58_6+9_VFFTCNACGESVKK (UniProt Q9NX58)	-0.135	-0.2
MCU_Q8NE86_97_CQFTLKPISDSVGVFLR (UniProt Q8NE86)	-0.212	-0.196
MAD1L1_Q9Y6D9_662_LTSLYAEHPGDCLIFK (UniProt Q9Y6D9)	0.00589	-0.0309
MED15_Q96RN5_618_QQYLCQPLLDAVLANIR (UniProt Q96RN5)	-0.00606	0.36
MAP4K2_Q12851_302_ASDPHLGTPSPEDCELETYDMFPDTIHSR (UniProt Q12851)	-0.0289	-0.161
